{
  "source": "PubChem BioAssay AID687009",
  "about": "(National Center for Advancing Translational Sciences (NCATS), 2013)",
  "note": "Inconclusive results are not listed. A number with no mark means an inactive call. The source made the active and inactive calls. Calls follow the shape of the dose curve; as a rule, active = well fitted curve in the direction sought with a large enough effect; inconclusive = small, poorly fitted or top-dose-only effect, or another doubt; inactive = no such curve, though single readings can be large or run the other way.",
  "data": [
    {"molecular_target": "Lysine-specific histone demethylase 1A (Homo sapiens) (UniProt O60341)", "experiment": "qHTS Assay for Inhibitors of Human Jumonji Domain Containing 2E (JMJD2E): Counterscreen with LSD1", "conditions": "Amplex Red/HRP fluorescence; series mostly up to 57.1 µM; activity, negative = inhibition: at the top concentration", "source_text": "The fine interplay among methylation states of several lysine residues on the tails of histone proteins is a major determinant of the transcriptional state of the associated DNA coding regions and is commonly referred to as the histone code. Histone lysine demethylases catalyze the removal of methyl groups from methylated lysine sidechains on histones H3 and H4, thus antagonizing the reactions catalyzed by histone lysine methyltransferases. […] In search for novel inhibitors of JMJD2E demethylase, a member of the largest set of histone demethylases belonging to the Fe(II) and 2-oxoglutarate oxygenase (2OG) superfamily, we performed a quantitative high-throughput screen (Inglese 2006) by using an assay which utilizes a trimethylated peptide substrate corresponding to a fragment of histone H3 (sequence ARKme3STGGK) with detection of the formaldehyde co-product in real time by a formaldehyde dehydrogenase (FDH) coupled reaction. FDH catalyzes oxidation of formaldehyde to formic acid with the concomitant reduction of the non-fluorescent beta-nicotinamide adenine dinucleotide hydrate (NAD+) cofactor to the fluorescent NADH co-product. Compounds that were validated hits were screened against the histone LSD1 histone demethylase. […] NIH Chemical Genomics Center [NCGC] NIH Molecular Libraries Probe Centers Network [MLPCN] MLPCN Grant: MH084681 Assay Submitter (PI): Udo Oppermann, Structural Genomics Consortium, University of Oxford\nThe assay was performed in a buffer containing 10 mM HEPES, Na pH 7.5, 5 mM MgCl2, 50 mM KCl, 0.01% Nonidet P-40, and 0.1% BSA. LSD1 was sourced from BPS Bioscience (Cat. No. 50100, San Diego, CA) and the substrate peptide was synthesized and purified by Tufts University Core Facilities (Boston, MA). Reagents (3 microL) containing either buffer-only (inhibited control) or LSD1 (120 nM) were dispensed into a 1,536-well Aurora black solid bottom cycloolefin plate (see Table 1 for protocol steps). Compounds (23 nL) were transferred via Kalypsys pintool equipped with a 1,536-pin array. The plate was incubated for 10 min at room temperature, followed by the addition of 1 microL 4 X substrate (10 mM HEPES, pH 7.5, 8 U/mL HRP, 800 µM Amplex Red, and 200 microM H3K4Me2 peptide [Sequence H-ARTXQTARKSTGGKAPRKQLA-NH2, where X = Nepsilon,Nepsilon-dimethyl-L-lysine]) to start the reaction. The plate was then centrifuged at 1,000 rpm for 15 seconds, and the fluorescence intensity was recorded on a ViewLux High-throughput CCD imager (Perkin-Elmer) using standard TAMRA optics (525 nm excitation and 598 nm emission). The plate was then incubated for 30 min at room temperature, and a second read on the ViewLux was performed. The fluorescence intensity difference over the 30 min was used to calculate the respective reaction rate for each well.", "units": {"activity, negative = inhibition": "%"}, "values": [
      {"smiles": "NC(=O)c1ccnc2c(O)cccc12", "activity, negative = inhibition": -17.5},
      {"smiles": "CN1CCN(C(=O)c2ccc(-c3cnc4c(O)ccc(C(=O)O)c4c3)cc2)CC1", "activity, negative = inhibition": -15.6},
      {"smiles": "O=C(O)c1ccc(O)c2ncc(-c3ccc(C(=O)N4CCNCC4)cc3)cc12", "activity, negative = inhibition": -16.8},
      {"smiles": "O=C(O)c1ccc(O)c2ncc(-c3cccc(N4CCOCC4)c3)cc12", "activity, negative = inhibition": -17.8},
      {"smiles": "CN(C)CCCNC(=O)c1ccc(-c2cnc3c(O)ccc(C(=O)O)c3c2)cc1", "activity, negative = inhibition": -17.5},
      {"smiles": "O=C(O)c1ccc(O)c2ncc(C3CCNCC3)cc12", "activity, negative = inhibition": -15},
      {"smiles": "O=C(O)c1ccc(O)c2ncc(-c3ccc(N4CCOCC4)cc3)cc12", "activity, negative = inhibition": -20.2},
      {"smiles": "O=C(O)c1ccc(O)c2ncccc12", "activity, negative = inhibition": -17},
      {"smiles": "O=C(O)c1ccnc2c(O)cccc12", "activity, negative = inhibition": -19},
      {"smiles": "CN(C)CCCN1CCCN(C(=O)c2cccc(-c3cc(O)c4ncccc4c3)c2)C1", "Potency": "10.8 µM (active)"}
    ]}
  ]
}
